Test results: ChEMBL document CHEMBL3988442, “University of Dundee, Small-Polar-MMV Screening Library” (2021)
For some assays here: Potency and affinity values are given separately.

Legend:
Parameters in all cases: scale not given: direction of the effect not stated beside the values
[1] = molecular target: Protein translocase subunit SecA (Escherichia coli (strain K12)) (UniProt P10408); test: Assay to Identify E. coli SecA ATPase Inhibitors; type: functional; conditions: 30 µM
[2] = molecular target: T1, Ubiquitin-activating enzyme e1, putative (Leishmania donovani (strain BPK282A1)) (UniProt E9BSI1); test: Leishmania donovani Ubiquitin Activating Enzyme (LdE1); type: functional; conditions: 30 µM
T1 sequence (whole entry): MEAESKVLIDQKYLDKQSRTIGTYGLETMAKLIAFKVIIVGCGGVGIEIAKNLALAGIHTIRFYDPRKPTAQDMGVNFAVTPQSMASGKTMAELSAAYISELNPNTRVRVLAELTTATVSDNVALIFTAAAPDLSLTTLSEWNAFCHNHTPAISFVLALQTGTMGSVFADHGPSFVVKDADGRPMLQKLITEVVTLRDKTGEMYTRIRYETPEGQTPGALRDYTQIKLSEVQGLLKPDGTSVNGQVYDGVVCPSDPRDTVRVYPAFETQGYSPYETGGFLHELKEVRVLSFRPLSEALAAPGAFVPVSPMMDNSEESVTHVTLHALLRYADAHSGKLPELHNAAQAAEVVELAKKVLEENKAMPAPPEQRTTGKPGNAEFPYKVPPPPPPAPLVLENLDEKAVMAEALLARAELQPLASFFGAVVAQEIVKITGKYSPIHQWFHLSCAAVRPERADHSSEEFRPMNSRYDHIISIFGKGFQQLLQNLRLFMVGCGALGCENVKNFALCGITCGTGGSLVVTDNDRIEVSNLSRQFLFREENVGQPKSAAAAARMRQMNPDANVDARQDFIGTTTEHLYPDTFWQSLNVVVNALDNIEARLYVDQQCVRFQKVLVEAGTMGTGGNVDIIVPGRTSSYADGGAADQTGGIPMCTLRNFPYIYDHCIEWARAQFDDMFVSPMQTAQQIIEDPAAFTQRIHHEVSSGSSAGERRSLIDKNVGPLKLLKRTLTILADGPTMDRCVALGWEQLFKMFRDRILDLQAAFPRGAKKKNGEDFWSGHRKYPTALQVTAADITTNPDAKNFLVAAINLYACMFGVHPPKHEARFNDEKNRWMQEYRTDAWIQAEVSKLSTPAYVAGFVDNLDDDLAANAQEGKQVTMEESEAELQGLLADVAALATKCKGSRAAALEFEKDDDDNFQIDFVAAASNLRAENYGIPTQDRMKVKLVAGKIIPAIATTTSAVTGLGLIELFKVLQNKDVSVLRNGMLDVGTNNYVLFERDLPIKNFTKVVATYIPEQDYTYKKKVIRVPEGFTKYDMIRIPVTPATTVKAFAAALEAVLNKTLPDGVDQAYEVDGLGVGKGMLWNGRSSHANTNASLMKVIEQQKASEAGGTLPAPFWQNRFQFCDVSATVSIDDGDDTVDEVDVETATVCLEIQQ

[3] = molecular target: AMP-activated protein kinase, AMPK (Homo sapiens) (UniProt P54646+O43741+P54619+Q9UGJ0+Q9Y478+Q13131+Q9UGI9); test: AMP-dependent Kinase enzyme assay. An in vitro enzyme assay that detects ADP turnover that is directly proportional to AMPK activity. This uses naive AMPK that is activated during the assay with MK-8722; type: functional; conditions: 30 µM
[4] = molecular target: Sialic acid-binding Ig-like lectin 9 (Homo sapiens) (UniProt Q9Y336); test: Hs-Siglec9 ALPHAscreen SOP 20170721; conditions: 10 µM
Trypanosoma cruzi = test: Trypanosoma cruzi phosphomannomutase and mannose-1-phosphate guanylyltransferase assay; type: functional; conditions: 10 µM
[5] = molecular target: T2, Arginase-2, mitochondrial (Homo sapiens) (UniProt P78540); test: in vitro enzyme assay to detect the production of urea directly proportional to the activity of Arginase II; type: functional; conditions: 33.3 µM; further: in the data most compounds retested in dose-response had high values
T2 sequence (whole entry): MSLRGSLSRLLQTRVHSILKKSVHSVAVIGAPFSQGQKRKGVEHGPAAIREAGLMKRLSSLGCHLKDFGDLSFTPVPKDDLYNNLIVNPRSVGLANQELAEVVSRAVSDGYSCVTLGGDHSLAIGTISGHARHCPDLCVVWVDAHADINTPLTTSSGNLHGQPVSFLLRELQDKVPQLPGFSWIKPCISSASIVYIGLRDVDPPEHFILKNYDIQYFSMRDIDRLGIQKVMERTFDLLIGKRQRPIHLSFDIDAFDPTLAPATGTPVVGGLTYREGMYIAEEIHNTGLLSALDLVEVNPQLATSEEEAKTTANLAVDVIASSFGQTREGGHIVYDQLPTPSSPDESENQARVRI

[6] = molecular target: T3, Proteasome subunit beta (Trypanosoma cruzi) (UniProt O96673); test: Trypanosoma cruzi proteasome chymotrypsin-like activity (TcProtChymo) assay.; further: in the data most compounds retested in dose-response had high values; type: functional; conditions: 9.37 µM
T3 sequence (whole entry): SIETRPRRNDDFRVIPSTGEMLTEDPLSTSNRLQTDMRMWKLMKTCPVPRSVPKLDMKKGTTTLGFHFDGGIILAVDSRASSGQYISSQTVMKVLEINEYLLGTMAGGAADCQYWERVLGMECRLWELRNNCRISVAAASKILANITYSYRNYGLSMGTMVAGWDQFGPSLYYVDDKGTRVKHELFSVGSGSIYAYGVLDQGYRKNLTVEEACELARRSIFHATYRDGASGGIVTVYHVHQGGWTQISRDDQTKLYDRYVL

Homo sapiens = species on record: Homo sapiens; test: To identify inhibition of the IFN signalling (Jak-Stat) pathway via expression of an eGFP reporter gene under the control of an IFN-stimulated response element (ISRE) containing MxA promoter.; type: functional; conditions: 30 µM
[7] = molecular target: T4, Tyrosyl-tRNA synthetase, putative (Trypanosoma cruzi (strain CL Brener)) (UniProt Q4DSP6); test: Trypanosoma cruzi tyrosyl tRNA synthetase (TcYRS) _High Tyrosine SOP; type: functional; conditions: 30 µM; further: in the data most compounds retested in dose-response had high values
T4 sequence (whole entry): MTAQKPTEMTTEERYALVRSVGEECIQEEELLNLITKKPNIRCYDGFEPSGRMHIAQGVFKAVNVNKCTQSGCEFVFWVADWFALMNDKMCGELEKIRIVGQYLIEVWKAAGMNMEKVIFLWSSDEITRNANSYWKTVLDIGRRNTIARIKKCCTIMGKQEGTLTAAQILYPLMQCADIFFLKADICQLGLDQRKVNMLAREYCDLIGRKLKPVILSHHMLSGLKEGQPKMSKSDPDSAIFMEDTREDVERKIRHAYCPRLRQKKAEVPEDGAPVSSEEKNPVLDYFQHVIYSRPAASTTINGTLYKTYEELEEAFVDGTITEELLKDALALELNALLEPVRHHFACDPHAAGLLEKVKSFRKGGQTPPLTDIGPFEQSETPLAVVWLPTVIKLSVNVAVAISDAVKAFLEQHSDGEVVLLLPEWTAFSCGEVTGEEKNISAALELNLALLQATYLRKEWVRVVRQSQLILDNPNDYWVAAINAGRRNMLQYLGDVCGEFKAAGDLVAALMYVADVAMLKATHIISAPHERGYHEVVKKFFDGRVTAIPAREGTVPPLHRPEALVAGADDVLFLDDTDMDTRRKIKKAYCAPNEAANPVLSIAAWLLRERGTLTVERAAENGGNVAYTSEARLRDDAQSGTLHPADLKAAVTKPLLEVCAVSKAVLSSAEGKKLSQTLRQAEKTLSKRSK

[8] = molecular target: T4, Tyrosyl-tRNA synthetase, putative (Trypanosoma cruzi (strain CL Brener)); test: Trypanosoma cruzi tyrosyl tRNA synthetase (TcYRS) SOP; type: functional; conditions: 30 µM
[9] = molecular target: Chromo domain-containing protein 1 (Saccharomyces cerevisiae (strain ATCC 204508 / S288c) (Baker's yeast)) (UniProt P32657); test: ScCHD-1 Enzyme Inhibition Assay; type: functional; conditions: 30 µM; further: in the data most compounds retested in dose-response had high values
Chromo domain-containing protein 1 (Saccharomyces cerevisiae (strain ATCC 204508 / S288c) (Baker's yeast)), sequence (P32657 whole entry, the tested form may be a part): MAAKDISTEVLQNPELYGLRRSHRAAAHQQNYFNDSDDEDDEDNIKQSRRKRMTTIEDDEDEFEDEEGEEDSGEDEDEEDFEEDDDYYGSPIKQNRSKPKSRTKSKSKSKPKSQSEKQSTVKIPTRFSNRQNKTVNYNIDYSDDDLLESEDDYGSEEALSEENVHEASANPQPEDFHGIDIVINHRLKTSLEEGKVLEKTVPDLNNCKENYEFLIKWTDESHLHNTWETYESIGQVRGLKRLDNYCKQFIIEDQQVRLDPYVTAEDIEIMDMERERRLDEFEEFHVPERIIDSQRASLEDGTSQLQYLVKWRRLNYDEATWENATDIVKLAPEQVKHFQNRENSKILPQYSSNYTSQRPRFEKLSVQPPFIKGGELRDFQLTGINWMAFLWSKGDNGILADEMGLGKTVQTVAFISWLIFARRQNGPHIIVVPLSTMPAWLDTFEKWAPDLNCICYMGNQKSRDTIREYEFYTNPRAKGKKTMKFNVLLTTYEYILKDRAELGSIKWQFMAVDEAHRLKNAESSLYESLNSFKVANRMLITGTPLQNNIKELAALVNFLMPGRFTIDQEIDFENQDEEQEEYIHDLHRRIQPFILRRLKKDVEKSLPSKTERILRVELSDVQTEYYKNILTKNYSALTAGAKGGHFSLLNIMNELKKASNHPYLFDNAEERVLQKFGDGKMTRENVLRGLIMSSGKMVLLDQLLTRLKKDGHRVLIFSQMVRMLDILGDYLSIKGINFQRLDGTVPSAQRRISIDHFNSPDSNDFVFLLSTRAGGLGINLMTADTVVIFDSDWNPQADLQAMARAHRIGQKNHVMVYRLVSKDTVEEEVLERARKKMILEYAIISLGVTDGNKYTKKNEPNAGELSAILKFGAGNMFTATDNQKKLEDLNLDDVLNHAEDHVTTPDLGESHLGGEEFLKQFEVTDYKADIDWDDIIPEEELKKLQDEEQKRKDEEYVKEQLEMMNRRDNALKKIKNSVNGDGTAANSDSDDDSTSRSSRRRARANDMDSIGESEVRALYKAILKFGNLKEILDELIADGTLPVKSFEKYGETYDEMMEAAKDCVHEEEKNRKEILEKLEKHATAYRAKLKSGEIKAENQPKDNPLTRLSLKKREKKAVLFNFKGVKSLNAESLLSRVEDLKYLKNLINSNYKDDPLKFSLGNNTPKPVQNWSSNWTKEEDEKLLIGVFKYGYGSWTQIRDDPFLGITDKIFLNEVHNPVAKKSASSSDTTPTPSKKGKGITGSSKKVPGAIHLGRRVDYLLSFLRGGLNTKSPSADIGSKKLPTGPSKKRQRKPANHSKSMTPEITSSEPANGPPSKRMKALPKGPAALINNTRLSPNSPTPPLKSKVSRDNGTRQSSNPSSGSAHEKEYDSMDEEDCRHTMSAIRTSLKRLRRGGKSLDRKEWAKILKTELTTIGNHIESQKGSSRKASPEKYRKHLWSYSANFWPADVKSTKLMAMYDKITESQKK

Protein translocase subunit SecA (Escherichia coli (strain K12)), sequence (P10408 whole entry): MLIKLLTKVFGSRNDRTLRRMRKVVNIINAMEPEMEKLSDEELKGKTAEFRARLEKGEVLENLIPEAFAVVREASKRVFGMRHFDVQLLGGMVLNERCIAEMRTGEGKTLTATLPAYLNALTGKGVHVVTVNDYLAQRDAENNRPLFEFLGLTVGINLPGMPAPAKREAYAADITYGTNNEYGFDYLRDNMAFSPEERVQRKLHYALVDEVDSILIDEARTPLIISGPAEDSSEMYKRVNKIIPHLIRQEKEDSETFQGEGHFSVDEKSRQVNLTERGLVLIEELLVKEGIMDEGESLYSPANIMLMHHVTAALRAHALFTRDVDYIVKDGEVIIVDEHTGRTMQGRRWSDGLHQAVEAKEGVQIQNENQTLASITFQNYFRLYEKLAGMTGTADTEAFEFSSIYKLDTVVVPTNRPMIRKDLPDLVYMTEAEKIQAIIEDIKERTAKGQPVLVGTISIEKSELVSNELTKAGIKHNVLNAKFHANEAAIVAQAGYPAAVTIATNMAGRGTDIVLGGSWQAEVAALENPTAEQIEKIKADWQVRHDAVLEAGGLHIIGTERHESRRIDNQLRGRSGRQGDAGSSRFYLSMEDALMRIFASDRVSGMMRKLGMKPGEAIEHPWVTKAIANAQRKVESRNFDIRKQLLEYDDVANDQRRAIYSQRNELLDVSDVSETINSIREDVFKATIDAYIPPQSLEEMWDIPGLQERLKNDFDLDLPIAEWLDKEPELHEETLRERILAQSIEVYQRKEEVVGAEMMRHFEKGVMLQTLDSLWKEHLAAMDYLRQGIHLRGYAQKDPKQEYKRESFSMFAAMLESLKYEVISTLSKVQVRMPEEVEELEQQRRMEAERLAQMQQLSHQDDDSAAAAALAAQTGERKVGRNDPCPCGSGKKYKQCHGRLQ
Sialic acid-binding Ig-like lectin 9 (Homo sapiens), sequence (Q9Y336 whole entry): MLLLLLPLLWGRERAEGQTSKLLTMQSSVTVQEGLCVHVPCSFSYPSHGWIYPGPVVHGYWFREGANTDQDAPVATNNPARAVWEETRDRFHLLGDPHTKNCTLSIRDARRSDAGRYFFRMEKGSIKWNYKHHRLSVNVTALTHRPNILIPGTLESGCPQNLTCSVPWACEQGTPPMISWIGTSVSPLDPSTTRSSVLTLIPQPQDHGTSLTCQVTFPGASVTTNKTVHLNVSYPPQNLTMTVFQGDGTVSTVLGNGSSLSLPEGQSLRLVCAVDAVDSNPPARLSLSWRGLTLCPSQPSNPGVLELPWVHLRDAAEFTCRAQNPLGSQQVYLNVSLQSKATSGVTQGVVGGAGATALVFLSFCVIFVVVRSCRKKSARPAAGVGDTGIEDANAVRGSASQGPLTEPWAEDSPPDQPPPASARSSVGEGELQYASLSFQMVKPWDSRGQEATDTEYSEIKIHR

| SMILES | Percent Effect [1] | Percent Effect [2] | Percent Effect [3] | Percent Effect [4] | Percent Effect (Trypanosoma cruzi) | Percent Effect [5] | Percent Effect [6] | Percent Effect (Homo sapiens) | Percent Effect [7] | Percent Effect [8] | Percent Effect [9] |
| --- | --- | --- | --- | --- | --- | --- | --- | --- | --- | --- | --- |
| Cc1noc(NC(=O)c2ccc(Br)s2)n1 | 1.05% | -5.26% | 14.6% | -3.75% | -5.13% | 3.96% | 9.39% | 40.2% | -3.45% | 1.24% | 15.6% |
| CN(C)Cc1cnc2n1CCN(Cc1ccsc1)CC2 | -2.78% | 13.7% | -4.83% | 6.79% | 2.98% | 1.2% | 13.4% | 6.89% | 8.33% | 11.1% | -0.604% |
| CC(C)CN1CCC2(C=C(C(=O)N3CCCC3)c3ccccc32)CC1 | -2.44% | 0% | -1.76% | 3.68% | -6.76% | -56.8% | 7.35% | 1.33% | 5.21% | 10% | -7.39% |
| COc1ccc(CN2C[C@H]3CN(c4ccsc4)C(=O)[C@H]3C2)cc1 | -1.53% | 0% | 6.82% | -0.914% | -3.23% | 0.955% | 19% | 14.6% | 2.16% | 10.3% | -1.59% |
| c1cnc(-c2nc(CN3CCOC(Cn4cncn4)C3)cs2)nc1 (configuration not stated) | -3.88% | 29.7% | -7.99% | -4.32% | -0.66% | -12.8% | 9.91% | 18.1% | 1.48% | 13.6% | -6.92% |
| Cc1noc2ncc(C(=O)N3CCCC3c3ccncc3)cc12 (configuration not stated) | -7.65% | 20.2% | -6.44% | 0.762% | 10.1% | -3.42% | 17.4% | 21.9% | 5.42% | 24.1% | -9.53% |
| CC(C)C(=O)N1CCN(Cc2cc(-c3ccncc3)nn2C)CC1 | -5.03% | 12.2% | -0.905% | 1.54% | 3.75% | -3.48% | 8.89% | 0.905% | -5.38% | 11.7% | -13.7% |
| COc1ccc(C(C)N2CCN(Cc3nccn3C)CC2)cc1Cl (configuration not stated) | -3.06% | 2.6% | -0.681% | 9.44% | -1.87% | 0.712% | 11.3% | 9.04% | 2.91% | 0% | -0.322% |
| CN(CC(=O)N1CCCC1Cn1cccn1)c1cnccn1 (configuration not stated) | -5.14% | 0% | 0.965% | 10.7% | -1.6% | -1.9% | -0.901% | 15.8% | -2.46% | -1.27% | -2.89% |
| c1nc2c(c(C3CC3)n1)CCN(Cc1ccoc1)CC2 | 0.0846% | 19.2% | -4.87% | 5.4% | 5.56% | -0.798% | 6.59% | 5.88% | 8.33% | 23.5% | -3.03% |
| O=C(CN(C1=NCCCC1)c1ccccc1)c1ccccc1 | -3.17% | -2.63% | 3.38% | -3.96% | -3.21% | -7.1% | 7.96% | -2.85% | -3.19% | -10.4% | -5.81% |
| CC(C)C(C(=O)N1CCC(N(C)c2cccnn2)CC1)n1cncn1 (configuration not stated) | -2.45% | 0% | -10.6% | 4.35% | -3.49% | 4.01% | 9.01% | 11.7% | -0.493% | 1.24% | 6.08% |
| CC(=O)N1CC[C@@H]2CN(C(=O)c3ccco3)CCO[C@@H]2C1 | 0.266% | 13.3% | 8.75% | 0.752% | -4.33% | 6.29% | 12.8% | -9.46% | 3.19% | 3.85% | -2.25% |
| CN(C)C(=O)N1CCc2c(CNc3ncccn3)cncc2C1 | -2.85% | 0% | -1% | 7.13% | 1.35% | -23.8% | 1.88% | -4.02% | 6.25% | 7.5% | -2.6% |
| CN(Cc1cnn(C)c1)C(=O)NC1CCC(O)CC1 (configuration not stated) | -2.67% | 4.17% | -6.32% | 15.8% | 2.82% | 9.71% | 13% | -3.51% | 0% | 2.56% | -2.95% |
| COc1ccc(OC)c(-c2nc(CN(C)Cc3nncn3C)c(C)o2)c1 | -4.01% | 11% | 12% | -0.646% | -1.57% | 0.909% | 13.7% | -0.225% | 7.53% | 15% | -5.1% |
| CC(NC(=O)NCCCN1CCCCCC1)c1nncn1C (configuration not stated) | -2.66% | 10.8% | -6.67% | 18.7% | 6.78% | -6.47% | -5.03% | 18% | 5.94% | 18.3% | -3.61% |
| CC1CCN(c2ncc3c(n2)CN(c2ccccc2)C3=O)CC1 | -5.32% | 5.2% | -0.285% | 2.67% | -5.8% | -30.3% | -5.82% | -2.62% | 2.15% | 11.1% | 5.77% |
| O=C1COc2ccc(C(=O)NS(=O)(=O)c3ccc(F)cc3F)cc2N1 | -2.51% | -7.89% | 6.3% | -2.06% | 2.15% | -4.32% | -1.78% | -9.03% | 4.43% | 3.7% | 6.46% |
| CC(C)(C)c1ncc2c(n1)CN(C(=O)c1ccc(-c3nc[nH]n3)cc1)C2 | -4.17% | 19.2% | -3.06% | 7.66% | 4.37% | 1.2% | 6.76% | -4.4% | 7.29% | 21% | -8.9% |
| O=C(O)c1csc(S(=O)(=O)N2CCCc3ccc(F)cc32)c1 | -6.97% | -2.67% | -4.41% | 4.48% | 0.682% | 0% | 6.1% | 8.48% | -13.7% | -13.6% | -5.31% |
| CCN(CC)S(=O)(=O)N1CCCC(c2cccc(C(=O)O)c2)C1 (configuration not stated) | -3.72% | 16.2% | -6.67% | 19.8% | 6.56% | 0.952% | 10.9% | 5.56% | 6.88% | 17.1% | -5.44% |
